About 13,000 (27%) of roughly 48,000 compounds showed an effect of 50% or more. This is one part of the list.
The molecules below were run on Wolbachia pipientis (assay: Anti-Wolbachia Cell-Based Screen). Conditions: 5 µM.
Format: functional
Set-up: scale not given: in the data most compounds retested in dose-response had high values

| Structure (SMILES) | Percent Effect |
| --- | --- |
| CC(c1cc(O)nc(NC2CCCC2)n1)n1ncc2ccccc2c1=O (stereo not drawn) | 143.5% |
| Cc1nc(CN(C)Cc2cn[nH]c2-c2ccc(F)cc2)c[nH]1 | 20.15% |
| Cn1cc(CN2CCCC3(CCN(Cc4ccncc4)C3=O)C2)cn1 (stereo not drawn) | 102% |
| COc1ccc(F)c(CNC2CCCc3nc(N(C)C)ncc32)c1 (stereo not drawn) | 96.62% |
| Cc1cc(C)n(C2CN(CCC(=O)NCCc3ccccc3)C2)n1 | 114.1% |
| CC(C)Cc1cc(NC(=O)c2n[nH]c3ccccc23)n(C)n1 | 100% |
| Cc1nc2c(c(NCC3Cc4ccccc4CN3C)n1)CCNCC2 (stereo not drawn) | -7.174% |
| CC(C)c1nc(CN(C)C(=O)Cn2nc3ccccc3n2)no1 | -13.5% |
| CCCN(Cc1nc2ccccc2[nH]1)Cc1ccccc1OC | -7.618% |
| CCc1nc(C2CCCN2CC(=O)Nc2cc(C)on2)no1 (stereo not drawn) | 106.9% |
| COc1cc(C(=O)NC(CC(=O)O)c2cccs2)cc(Cl)c1OC (stereo not drawn) | 14.71% |
| O=C(CCn1cncn1)Nc1ccc(F)cc1OCC1CC1 | -2.529% |
| Cc1cc(=O)[nH]c(SC(C)C(=O)N2CCC(c3ncc[nH]3)CC2)n1 (stereo not drawn) | -1.396% |
| N#Cc1cccn(CCOc2ccc(Cl)cc2)c1=O | 1.787% |
| Cc1n[nH]c(C2CN(C(=O)c3ccn(C)c(=O)c3)CCO2)n1 (stereo not drawn) | 0.6849% |
| COc1cccc(-c2n[nH]cc2-c2nc(CC3CCN(C)CC3)no2)c1 | -18.5% |
| CCS(=O)(=O)N1CCC(c2cc3n(n2)[C@@H](C(F)(F)F)C[C@@H](C)N3)CC1 | -9.512% |
| CS(=O)(=O)N1CC(=O)N(CCCc2ccccc2)CC(O)C1 (stereo not drawn) | 96.22% |
| COc1ccc(C(O)CNc2c(C#N)c(=O)n(C)c(=O)n2C)cc1 (stereo not drawn) | -9.845% |
| CC(C)CNC(=O)c1cc(Br)c2c(c1)OCCO2 | -6.005% |
| CC(C)(C)C(=O)NCCC1CN(Cc2ccccc2F)CCO1 (stereo not drawn) | -7.627% |

| Structure (SMILES) | Percent Effect |
| --- | --- |
| O=C(NCC1CC1)C1CCC2(CCN(C(=O)c3cnccn3)CC2)O1 (stereo not drawn) | 100.2% |
| COC(=O)CCc1c(C)nc2cc(O)nn2c1C | 10.93% |
| COCC(=O)NC[C@]12COC[C@H]1CN(c1ncc(F)cn1)C2.O=C(O)C(F)(F)F | -9.196% |
| CN1CC[C@H](c2nnc(Cc3c[nH]c4ccccc34)o2)C1 | -2.7% |
| O=C(NCC1CCC2(CC1)OCCO2)c1cccc(-n2cccn2)c1 | 116.2% |
| CC(C)(C)OC(=O)NCC1CCCCN1Cc1cccc(C(N)=O)c1 (stereo not drawn) | -2.516% |
| NC(=O)C1CN(c2ncnc3c2Cc2ccccc2OC3)CCO1 (stereo not drawn) | -2.361% |
| Cc1csc(-c2ccc(NC(=O)N3CCOCC3)cc2)n1 | 9.555% |
| Cc1cnn(CC2CCCN2C(=O)c2ccc(C(N)=O)cn2)c1 (stereo not drawn) | -6.228% |
| O=C(O)C(F)(F)F.O=C(c1cnccn1)N1CCN2C[C@H](OCc3ccccc3)C[C@H]2C1 | 0.9926% |
| CC(C)=CCCC(C)CN1CCC(n2cc(C(=O)NCCO)nn2)CC1 (stereo not drawn) | -5.673% |
| O=C(NCCNS(=O)(=O)C1CCCCC1)c1ccccc1 | 130.7% |
| O=C1CC(c2cccs2)Cc2nc(O)c(C(=O)N3CCCC3)cc21 (stereo not drawn) | -9.305% |
| Cc1ccc(C(=O)NCCCn2cncn2)c(=O)[nH]1 | 0.33% |
| CN(Cc1cn2c(n1)CN(C(=O)c1cccn1C)CC2)Cc1ccco1 | 10.07% |
| CC1CCN(S(=O)(=O)c2cccn(CC(=O)NC(C)(C)C)c2=O)CC1 | -3.132% |
| Cc1cc(=O)c2ccccc2n1CC1CCNC1 (stereo not drawn) | 4.531% |
| CS(=O)(=O)N1CC2(CCN(CC3CCCCC3)C2)Cc2ccccc21 (stereo not drawn) | 112.5% |
| CCC(=O)N1CCc2c(O)nc(C3CCCCN3C(=O)C3CC3)nc2C1 (stereo not drawn) | 88.1% |
| O=C(C1CCCOC1)N1CCN(CC(F)(F)F)c2ccccc21 (stereo not drawn) | 120.4% |
| CC(C)C(C(=O)NCC1CC1)n1cnc2cc(F)c(F)cc21 (stereo not drawn) | -9.964% |

| Structure (SMILES) | Percent Effect |
| --- | --- |
| CNC(=O)c1ccc(C(=O)N2CCC(Nc3cccnn3)CC2)cn1 | 119% |
| O=C1OCCN1CCNc1ncc2c(n1)CCN2c1ccccc1 | 15.29% |
| CCn1c(N)nc2cc(C(=O)N3CCCOCC3)cnc21 | -12.44% |
| O=C(NCCN1CCOCC1)NCC(O)c1cccc(F)c1 (stereo not drawn) | -0.6049% |
| CCCc1nnc(N(C)CC2CCN(CC(C)C)C2)o1 (stereo not drawn) | 22.96% |
| CN(Cc1ccco1)C(=O)CN1CCN(C)c2ccccc2C1 | -2.251% |
| COc1cccc(CC(=O)N2CC[C@@H](OC)[C@@H]2Cc2cccnc2)c1.O=C(O)C(F)(F)F | 137.5% |
| NC(=O)N1CC[C@H]2CO[C@H](CNC(=O)c3ccnnc3)[C@H]2C1 | -2.645% |
| Nc1nc(Cn2ccnc2-c2cc(CN3CCCC3)cs2)cs1 | 4.037% |
| Cc1ccc2c(ccn2CCC(=O)NC[C@@H]2CCCN3CCCC[C@H]23)c1 | -8.382% |
| CC(C)Cn1cncc1CNC(=O)c1cccc(CC2CCNCC2)c1 | 4.276% |
| Cc1cc(CN2CC[C@H]3OCC[C@@]3(C(=O)NCc3ccco3)C2)no1.O=C(O)C(F)(F)F | -7.292% |
| O=C(O)C(F)(F)F.O=C1CC2(CCN(CC3CC3)C2)CN1c1cccc(F)c1 (stereo not drawn) | -1.195% |
| CC(C)c1noc(CN2CCCN(Cc3cccs3)CC2)n1 | 67.59% |
| CCCn1nnnc1CN(C)C(C)c1ccc(C)cc1 (stereo not drawn) | 0.6006% |
| Cc1ccnn1CCC(=O)N1CCN(C2CCc3ccccc3C2)CC1 (stereo not drawn) | -3.022% |
| O=C(c1ccc(OCC2CC2)nc1)N1CCCC(n2cncn2)C1 (stereo not drawn) | -8.592% |
| CSCCc1nc(C(C)C)nn1-c1ccncc1C | -5.681% |
| OCC1(O)CCN(Cc2ccc(-c3cc[nH]n3)s2)CC1 | -3.236% |
| Cc1cc(C)c2cc(CNCc3ccc(C)o3)c3nn(C)c(=O)n3c2c1 | 122.6% |
| CN(CCOc1ccc(Br)cc1)Cc1cscn1 | -4.62% |
